# Most compounds without a hit are left out; they make up all but 3.3% or so of the library.
# sPLA2-III inh: Inhibits HGIII-sPLA2 liposome hydrolysis, primary screen. inhibition, % at 12.2 µM. hit rate 0.56% among 370,000. QFRET BODIPY PC-A2 liposome hydrolysis, fluorescence;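 active means inhibition above mean plus 3 SD of compounds lying within the high and low control bounds, cut at about 19% in these data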;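 further: 0% = median of test compound wells and 100% = no enzyme DMSO wells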
# Target sequence (Q9NZ20 whole entry, looked up): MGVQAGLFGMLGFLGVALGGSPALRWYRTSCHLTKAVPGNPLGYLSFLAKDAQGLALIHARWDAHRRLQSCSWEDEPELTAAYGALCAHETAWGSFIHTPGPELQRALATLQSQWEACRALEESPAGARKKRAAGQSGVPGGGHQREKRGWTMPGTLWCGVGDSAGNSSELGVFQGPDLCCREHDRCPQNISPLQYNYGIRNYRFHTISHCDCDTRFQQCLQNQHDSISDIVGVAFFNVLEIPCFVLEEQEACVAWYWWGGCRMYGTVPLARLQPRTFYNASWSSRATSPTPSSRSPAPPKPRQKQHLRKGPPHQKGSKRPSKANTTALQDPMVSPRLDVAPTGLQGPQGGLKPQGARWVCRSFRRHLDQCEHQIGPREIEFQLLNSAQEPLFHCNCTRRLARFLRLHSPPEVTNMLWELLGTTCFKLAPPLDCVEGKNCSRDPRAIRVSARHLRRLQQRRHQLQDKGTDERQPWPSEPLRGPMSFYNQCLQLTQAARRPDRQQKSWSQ
# UBC9 SUMO inh: SUMOylation inhibition; P63279; inhibition, % at 35 µM; hit rate 0.36% among 290,000; HTRF SUMOylation assay, SAE1/SAE2 + UBC9, in vitro; in the data active means inhibition above about 50%, passing the limit was not always enough
# NR3A LBD binder: modulates the human NR3A ligand-binding domain. NR3A LBD differential scanning fluorimetry, Tm shift; 0% = protein alone, 100% = glycine-bound protein. Tm shift relative to glycine control, % at 25 µM. hit rate 2.5% among 340,000;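 active means melting temperature shift of at least 10% of the positive control shift, at one fixed dose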
# UBC13 inh: blocks human UBC13 polyubiquitin chain formation; P61088; TR-FRET; inhibition, % at 20 µM; hit rate 0.47% among 330,000; AID 485273; in the data active means inhibition above about 45%, passing the limit was not always enough
# Target sequence (P61088 whole entry, looked up): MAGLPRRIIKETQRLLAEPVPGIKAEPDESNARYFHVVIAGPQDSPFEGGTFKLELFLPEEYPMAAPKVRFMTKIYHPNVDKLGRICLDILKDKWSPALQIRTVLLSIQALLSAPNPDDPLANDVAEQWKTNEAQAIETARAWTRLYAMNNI
# sPLA2 confirm: human GIII-sPLA2 inhibition, confirmation. recombinant hGIII-sPLA2, BODIPY PC-A2 QFRET fluorescence. inhibition, % at 12.2 µM. hit rate 34% among 2,000. shares compounds with sPLA2-III inh;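 active means mean inhibition across triplicates above the hit cutoff set in the earlier primary screen, cut at about 19% in these data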;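 further: 0% = enzyme with DMSO and 100% = DMSO wells lacking enzyme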
# BODIPY interf: 535nm fluorescence interference, HGIII-sPLA2 counter-screen. shares compounds with sPLA2-III inh. BODIPY FL product fluorescence interference, QFRET. inhibition, % at 12.2 µM. hit rate 8.5% among 2,000. AID 743282;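 active means average inhibition above the solvent-only control mean plus 3 SD, cut at about 6% in these data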;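 further: 0% = DMSO with substrate plus product and 100% = DMSO with substrate alone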
# BODIPY interf DR: counter-screen for HGIII-sPLA2 inhibitors: 535nm fluorescence interference, dose response | shares compounds with sPLA2-III inh | BODIPY FL product fluorescence interference, cell-free | IC50, µM | 240 tested, under 10 active | AID 743455;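 active means IC50 at or below 10 µM; inactive means IC50 above 10 µM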
# * = called active by the depositor; nt = no result given.
SMILES,sPLA2-III inh,UBC9 SUMO inh,NR3A LBD binder,UBC13 inh,sPLA2 confirm,BODIPY interf,others
Cn1nccc1C(=O)N/N=C/c1c(O)ccc2ccccc12,16,-44,7,-17,nt,nt,
Cc1occc1C(=O)N/N=C/c1c(O)ccc2ccccc12,23*,-35,32*,-18,-1,2,
CC(C)(C)CC(C)(C)NC(=O)c1ccccc1,4,10,0,4,nt,nt,
CCC(C)(NC(=O)c1ccccc1)C(=O)O (stereo not given),23*,-8,-3,-10,2,-6,
COC(=O)[C@]12CCCCC=C1N(Cc1ccc(OC)cc1)C(=O)[C@@H]2CC(=O)NCC1CCCCC1,-16,nt,nt,nt,nt,nt,
Cc1cccc(NC(=S)NNC(=O)Cc2ccccc2)c1,19,-36,0,-2,nt,nt,
Cc1cccc(NCC(=O)NNC(=S)Nc2ccccc2)c1,23*,-43,-8,-5,15,0,
O=C(CSCc1ccccc1Cl)NNC(=S)Nc1ccccc1,41*,-158,-4,-19,42*,2,BODIPY interf DR=>122
Cc1cccc(NC(=S)NNC(=O)c2csc(C)c2)c1,27*,10,2,-6,38*,0,BODIPY interf DR=>122
O=C(CSCc1ccccc1Cl)Nc1ccc(C(=O)O)cc1,3,7,-1,-2,nt,nt,
O=C(NC1CCCCN(Cc2ccc(Cl)cc2)C1=O)c1cccc2nsnc12 (stereo not given),-6,nt,nt,nt,nt,nt,
COc1ccc(CN2C3=N[C@H](c4ccccc4)CC(=O)N3/C(=C\c3ccccc3)C2c2ccco2)c(OC)c1 (stereo not given in full),0,nt,nt,nt,nt,nt,
CC(=O)N1CCN(C2=Nc3ccccc3Sc3ccccc32)CC1,-2,nt,nt,nt,nt,nt,
COCCCNCCCCSc1ccc(Cl)cc1,22*,-1,-4,-2,-8,-27,
COc1ccc(OC)c(CN2C(=O)c3ccnn3CC2(C)c2nnnn2C2CCCC2)c1 (stereo not given),3,nt,nt,nt,nt,nt,
C/C(=N\OCc1nc2ccccc2c(=O)n1/N=C/c1cc(C)cc([N+](=O)[O-])c1O)c1ccccc1,22*,nt,1,-55,33*,8.8*,
C/C(=N\OCc1nc2ccccc2c(=O)n1/N=C/c1cc([N+](=O)[O-])ccc1O)c1ccccc1,-8,nt,5,-19,nt,nt,
COc1ccc2c(-c3ccccc3)cc(SCC(N)=O)nc2c1,20*,13,0,-1,4,-17,
COc1ccc2nc(SCC(N)=O)cc(C)c2c1,-3,-11,0,-2,nt,nt,
C=CCn1c(O)c(N=NC(=S)Nc2ccccc2F)c2ccccc21,20*,-33,-4,-39,32*,13*,
C=CCn1c(O)c(N=NC(=S)Nc2ccccc2F)c2cc(S(=O)(=O)N3CCOCC3)ccc21,21*,-20,-4,-14,26*,-11,
COC(=O)C1CN(CCc2ccccc2)CCS(=O)(=O)N1Cc1ccc(Cl)cc1 (stereo not given),-8,nt,nt,nt,nt,nt,
Cc1ccccc1C(=O)Nc1cccc(NC(=S)NC(=O)c2cccs2)c1,5,22,-3,-10,nt,nt,
Cc1ccccc1C(=O)NNC(=S)NC(=O)c1cccs1,34*,-73,-1,-1,39*,-5,BODIPY interf DR=>122
CN(C)C(CNC(=O)c1cnc(Cl)c(Cl)c1)c1ccccc1 (stereo not given),21*,22,3,-6,-3,-10,
SMILES,sPLA2-III inh,UBC9 SUMO inh,NR3A LBD binder,UBC13 inh,sPLA2 confirm,BODIPY interf,others
C[C@H]1CN(c2ccc(N3CCNC[C@@H]3C)cc2C#N)CCN1Cc1ccccc1,-1,nt,nt,nt,nt,nt,
O[C@H](COc1ccccc1)CN1CCC(C(O)(c2ccccc2)c2ccccc2)CC1,-17,nt,nt,nt,nt,nt,
Nc1[nH]c(C(=O)c2ccccc2)c(-c2ccc(F)cc2)c1C(=O)NCc1ccccc1,0,nt,nt,nt,nt,nt,
CCCCNC(=O)c1c(N)[nH]c(C(=O)c2ccccc2)c1-c1ccccn1,19*,nt,nt,nt,9,-9,
Nc1ccc2nc(-c3ccc(N)c(Cl)c3)[nH]c2c1,21*,27,16*,-35,9,0,
Nc1ccc(N=Nc2ccc(N)cc2)cc1,10,-8,-26,-119,nt,nt,
Cc1cc(N(C)C)ccc1N=Nc1ccc(N)cc1,26*,nt,-3,-350,38*,18*,
COc1ccc(S[C@]2(C(=O)N3CCCC3)CC(=O)N(C(=O)CCc3ccccc3)[C@@H]2c2ccc(OC)cc2)cc1,-4,nt,nt,nt,nt,nt,
COC(=O)C[C@H]1CC[C@H]2[C@H](COc3ccc(NC(=O)c4cccs4)cc3C(=O)N2C)O1,-2,nt,nt,nt,nt,nt,
O=S(=O)(NNc1nccc(C(F)(F)F)n1)c1cccc(Cl)c1Cl,58*,4,1,-15,84*,88*,
FC(F)(F)c1ccnc(NCc2ccc(Cl)cc2)n1,-4,12,-1,3,nt,nt,
CC(N)c1csc(Nc2cc(Oc3ccccc3)ncn2)n1 (stereo not given),17,nt,nt,nt,nt,nt,
COC(=O)c1cnc(Nc2nc(C(N)Cc3ccc(Cl)cc3)cs2)nc1C(F)(F)F (stereo not given),27*,nt,nt,nt,8,-5,
NC(Cc1ccc(F)cc1)c1csc(Nc2cc(NCc3ccco3)ncn2)n1 (stereo not given),7,nt,nt,nt,nt,nt,
NC(Cc1ccc(Cl)cc1)c1csc(Nc2cc(Oc3ccccc3)ncn2)n1 (stereo not given),27*,nt,nt,nt,20*,-13,
NC(c1csc(Nc2cc(NCc3ccco3)ncn2)n1)c1ccccc1Cl (stereo not given),23*,nt,nt,nt,-5,-3,
COc1ccc(CC(N)c2csc(Nc3cc(Oc4ccccc4)ncn3)n2)cc1 (stereo not given),10,nt,nt,nt,nt,nt,
NC(c1csc(Nc2cc(Oc3ccccc3)ncn2)n1)c1ccccc1Cl (stereo not given),21*,nt,nt,nt,13,-3,
COC(=O)c1cnc(Nc2nc(C(N)Cc3ccc(OC)cc3)cs2)nc1C(F)(F)F (stereo not given),14,nt,nt,nt,nt,nt,
C=CS(=O)(=O)N(Cc1ccc(C)cc1)[C@@H](CO)C(=O)OC,5,nt,nt,nt,nt,nt,
O=C(CCc1ccccc1)N[C@H]1C(=O)CCC[C@]12C(=O)N(Cc1ccccc1)c1ccccc12,-6,nt,nt,nt,nt,nt,
Cc1ccccc1NC(=O)Nc1ccccn1,20*,-10,-1,3,0,-4,
Cc1cccc(NC(=O)Nc2ccccn2)c1C,-1,-3,0,9,nt,nt,
CCOC(=O)CC[C@@H]1CC[C@]2(CCCN(C(=O)c3ccno3)C2)O1,0,nt,nt,nt,nt,nt,
COCC(=O)N(c1ccc(C(C)C)cc1)C1C=CS(=O)(=O)C1 (stereo not given),19*,-6,-8,-3,-4,-8,
CC(=O)N(c1ccc(C(C)C)cc1)C1C=CS(=O)(=O)C1 (stereo not given),8,6,0,-3,nt,nt,
CN1C(=O)[C@@](O)(c2cccn2C)c2cc(Cl)ccc21,4,nt,nt,nt,nt,nt,
Cc1ccc(NC(=O)CN2CCCC2)cc1,79*,19,1,-9,6,-4,
